Our source for the growth values is PubChem BioAssay (NCI).

Among the test systems are SK-MEL-2 melanoma; EKVX NSCLC; SN12C renal; UO-31 renal; TK-10 renal; CAKI-1 renal; A498 renal; CCRF-CEM leukemia; MOLT-4 leukemia.
Test in all cases: NCI-60 one-dose screen, 48 h (100 = growth as untreated, 0 = no growth, -100 = all killed)
Conditions in all cases: 10 µM unless noted

The panel holds about 83,000 compounds, 20% with a hit somewhere; the sample as a whole holds those more often.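 Percent growth is the endpoint: 0 to 100 indicates growth inhibition (40 means 60% inhibition), 0 means no net growth, and negative values indicate cell death.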 Unmarked numbers belong to inactive results. The source made the active and inactive calls. Rule for the calls: active = growth percent below 10; inactive = the rest.

Turning to `O=c1scc(-c2ccc(C(F)(F)F)cc2)s1`, the growth is 77.8% with SK-MEL-2 melanoma; 78.8% in the test on EKVX NSCLC; 96.7% in the test on SN12C renal; 89.4% with UO-31 renal; 82.8% in the test on TK-10 renal; 73% in the test with CAKI-1 renal. Besides, the growth in the test on A498 renal is 77.5%; in the test on CCRF-CEM leukemia it was 88.5%; with MOLT-4 leukemia it was 94.5%.

`NC(=O)C(=O)c1ccccc1NC=O`: the growth in the test on SK-MEL-2 melanoma was 112%; in the test on EKVX NSCLC, 101%; in the test with SN12C renal, 96.6%; in the test on UO-31 renal, 60.9%; in the test with TK-10 renal it was 107%; with CAKI-1 renal it was 75.2%. The growth is 120% in the test with A498 renal, 99.1% with CCRF-CEM leukemia and 108% in the test with MOLT-4 leukemia.

On to `COc1ccc2c(c1)N(CCO)C1=C(C(=O)OC1)C2c1cccc(F)c1` (centres undefined), for which the growth with SK-MEL-2 melanoma was 31.3%; in the test on EKVX NSCLC, 38.9%; with SN12C renal it was 45.2%; in the test on UO-31 renal it was 46.3%; with TK-10 renal, 61.2%; in the test on CAKI-1 renal, 31.3%. Further, the values for the growth in the test on A498 renal, in the test on CCRF-CEM leukemia and in the test with MOLT-4 leukemia were -4.39% (active), 9.38% (active) and 16.3%, respectively.

`Cc1ccccc1/C=C/C(=O)c1cccc(OCCCOc2cccc(C(=O)/C=C/c3ccccc3C)c2)c1`: the growth in the test on SK-MEL-2 melanoma was 102% [3 µM]; with EKVX NSCLC, 95.1% [3 µM]; with SN12C renal, 91.8% [3 µM]; in the test on UO-31 renal it was 82.8% [3 µM]; with TK-10 renal it was 108% [3 µM]; in the test with CAKI-1 renal it was 77.5% [3 µM]. For the same compound, the growth in the test with A498 renal was 104% [3 µM]; with CCRF-CEM leukemia, 96.2% [3 µM]; with MOLT-4 leukemia, 90% [3 µM].

In the case of `O=C(CSC(=S)n1cnnc1)NC(=O)c1ccccc1`, the growth is 106% in the test on SK-MEL-2 melanoma; 104% in the test on EKVX NSCLC; 103% in the test on SN12C renal; 87.8% with UO-31 renal; 101% with TK-10 renal; 104% in the test on CAKI-1 renal. The growth with A498 renal is 106%; in the test on MOLT-4 leukemia, 102%.

Regarding `COc1ccccc1CNc1c2ccccc2nc2ccccc12`, the growth in the test with SK-MEL-2 melanoma is 73.5%; in the test with EKVX NSCLC it was 65.7%; in the test with SN12C renal, 34.7%; in the test with UO-31 renal it was 33.7%; in the test on TK-10 renal it was 55.5%; in the test on CAKI-1 renal it was 45.7%. The values for the growth in the test on A498 renal, with CCRF-CEM leukemia and with MOLT-4 leukemia were 13.3%, 37.5% and 20.7%, respectively.

On to `c1ccc([P+](c2ccccc2)(c2ccccc2)c2ccc3c4ccc([P+](c5ccccc5)(c5ccccc5)c5ccccc5)c5cccc(c6cccc2c63)c54)cc1`, for which the growth in the test with SK-MEL-2 melanoma is 18.6%; in the test with EKVX NSCLC, 12.8%; in the test on SN12C renal, 10.5%; in the test with UO-31 renal it was 39.4%; in the test on TK-10 renal, 52.2%; in the test with CAKI-1 renal, 40.3%. Further, the growth in the test on A498 renal was -11.3% (active); in the test on CCRF-CEM leukemia, 26.5%; in the test with MOLT-4 leukemia, 23.2%.

Regarding `O=C1/C(=C\c2ccc3nccnc3c2)SC(=S)N1CCc1ccc(O)cc1`, the growth in the test on SK-MEL-2 melanoma was 97.1%; in the test with EKVX NSCLC, 100%; with SN12C renal it was 86.9%; in the test with UO-31 renal, 49.7%; in the test with TK-10 renal it was 67.8%; with CAKI-1 renal, 78.9%. The figures for the growth in the test on A498 renal, with CCRF-CEM leukemia and in the test on MOLT-4 leukemia were 83.1%, 79% and 106%, respectively.

Turning to `COCCn1cc(-c2csc(-c3cn(C)c4ccc(Br)cc34)n2)c2cccnc21`, the growth in the test on SK-MEL-2 melanoma was 65.6%; in the test on EKVX NSCLC, 58.4%; in the test on SN12C renal, 69.1%; in the test on UO-31 renal, 61.9%; in the test on TK-10 renal, 61.5%; with CAKI-1 renal, 65%. Besides, the growth was 45.6% in the test on A498 renal, 67.4% in the test with CCRF-CEM leukemia and 63.4% with MOLT-4 leukemia.

As for `O=C1/C=C/[C@@H](O)[C@@H]2C[C@@H](O)C[C@H]2/C=C/CCC[C@H](CCc2ccccc2)O1`, the growth in the test on SK-MEL-2 melanoma is -8.8% (active); in the test with EKVX NSCLC it was 8.4% (active); in the test on SN12C renal, 11.8%; in the test with UO-31 renal it was 14.7%; with TK-10 renal it was -26% (active); with CAKI-1 renal, -8.69% (active). Besides, the growth in the test on A498 renal is -28.2% (active); with CCRF-CEM leukemia, 13.1%; in the test with MOLT-4 leukemia, 9.48% (active).

With `Cc1cc(N2CCCCC2)cc(C)c1-c1csc(NC(=O)c2ccncc2)n1`, the growth in the test with SK-MEL-2 melanoma is 95.6%; with EKVX NSCLC it was 32.9%; in the test on SN12C renal, 49.1%; in the test with UO-31 renal it was 36.9%; in the test on TK-10 renal, 77.3%; in the test with CAKI-1 renal, 49.5%. Moreover, the growth in the test on A498 renal was 42.9%; with MOLT-4 leukemia, 43.7%.

`COc1ccc(C/C(C)=C(\c2ccc(Cl)cc2)c2ccc(OCCN3CCCCC3)cc2)cc1`: the growth with SK-MEL-2 melanoma is 97%; with EKVX NSCLC it was 102%; in the test on SN12C renal, 94.3%; in the test on UO-31 renal it was 73.9%; in the test on TK-10 renal it was 97%; with CAKI-1 renal it was 86.9%. The figures for the growth with A498 renal, in the test with CCRF-CEM leukemia and in the test on MOLT-4 leukemia were 120%, 90.1% and 75.4%, respectively.

In the case of `O=C(/C=C/c1cccc(Cl)c1)c1ccc(Nc2nc(Nc3ccc(F)cc3)nc(Nc3ccc(Cl)cc3)n2)cc1`, the growth with SK-MEL-2 melanoma is 72.2%; with EKVX NSCLC it was 139%; in the test on SN12C renal, 136%; with UO-31 renal, 94.6%; in the test on TK-10 renal, 127%; in the test on CAKI-1 renal, 112%. Besides, the growth is 124% with A498 renal, 103% with CCRF-CEM leukemia and 94% with MOLT-4 leukemia.

For the compound `O=C(/C=C/c1cn(-c2ccccc2)nc1-c1ccc(Cl)cc1)c1ccc(F)cc1`, the growth was 88.6% in the test with SK-MEL-2 melanoma; 116% in the test on EKVX NSCLC; 78.1% in the test on SN12C renal; 63.3% in the test with UO-31 renal; 107% in the test on TK-10 renal; 76.5% in the test on CAKI-1 renal. In addition, the growth is 96.5% in the test on A498 renal, 40% in the test on CCRF-CEM leukemia and 36.1% with MOLT-4 leukemia.
